Screening data: PubChem, National Center for Advancing Translational Sciences (NCATS)
G9a inh: inhibitors of human histone lysine methyltransferase G9a; G9a H3K9 monomethylation, AlphaScreen, 2 h; Potency, µM (series often up to 102 µM), for the others: top-dose activity, negative = inhibition, usual class: inhibitors; Q96KQ7; 8.8% of 350,000 active; also: % is scaled to controls: 0 for no effect and ±100 for the full control effect; nearly all actives have a fitted effect of over 75% in size
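Signal arises when biotinylated H3K9 peptide, once monomethylated, bridges streptavidin donor and antibody-captured acceptor beads. Enzyme at 20 nM was preincubated 15 min with test compounds; peptide 500 nM and SAM 20 uM then reacted for 2 h.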
BAZ2B inh: BAZ2B (human) inhibition. AID 504333. Q9UIF8. Potency, µM (titrated, usually from 114 µM), without a hit: top-dose activity change, negative = inhibition, actives largely listed as inhibitors. 4.4% of 360,000 active. AlphaScreen BAZ2B-H3K14Ac peptide displacement; also: % is scaled to controls: 0 for no effect and ±100 for the full control effect; nearly all actives have a fitted effect of over 60% in size
Target sequence (Q9UIF8 whole entry, looked up): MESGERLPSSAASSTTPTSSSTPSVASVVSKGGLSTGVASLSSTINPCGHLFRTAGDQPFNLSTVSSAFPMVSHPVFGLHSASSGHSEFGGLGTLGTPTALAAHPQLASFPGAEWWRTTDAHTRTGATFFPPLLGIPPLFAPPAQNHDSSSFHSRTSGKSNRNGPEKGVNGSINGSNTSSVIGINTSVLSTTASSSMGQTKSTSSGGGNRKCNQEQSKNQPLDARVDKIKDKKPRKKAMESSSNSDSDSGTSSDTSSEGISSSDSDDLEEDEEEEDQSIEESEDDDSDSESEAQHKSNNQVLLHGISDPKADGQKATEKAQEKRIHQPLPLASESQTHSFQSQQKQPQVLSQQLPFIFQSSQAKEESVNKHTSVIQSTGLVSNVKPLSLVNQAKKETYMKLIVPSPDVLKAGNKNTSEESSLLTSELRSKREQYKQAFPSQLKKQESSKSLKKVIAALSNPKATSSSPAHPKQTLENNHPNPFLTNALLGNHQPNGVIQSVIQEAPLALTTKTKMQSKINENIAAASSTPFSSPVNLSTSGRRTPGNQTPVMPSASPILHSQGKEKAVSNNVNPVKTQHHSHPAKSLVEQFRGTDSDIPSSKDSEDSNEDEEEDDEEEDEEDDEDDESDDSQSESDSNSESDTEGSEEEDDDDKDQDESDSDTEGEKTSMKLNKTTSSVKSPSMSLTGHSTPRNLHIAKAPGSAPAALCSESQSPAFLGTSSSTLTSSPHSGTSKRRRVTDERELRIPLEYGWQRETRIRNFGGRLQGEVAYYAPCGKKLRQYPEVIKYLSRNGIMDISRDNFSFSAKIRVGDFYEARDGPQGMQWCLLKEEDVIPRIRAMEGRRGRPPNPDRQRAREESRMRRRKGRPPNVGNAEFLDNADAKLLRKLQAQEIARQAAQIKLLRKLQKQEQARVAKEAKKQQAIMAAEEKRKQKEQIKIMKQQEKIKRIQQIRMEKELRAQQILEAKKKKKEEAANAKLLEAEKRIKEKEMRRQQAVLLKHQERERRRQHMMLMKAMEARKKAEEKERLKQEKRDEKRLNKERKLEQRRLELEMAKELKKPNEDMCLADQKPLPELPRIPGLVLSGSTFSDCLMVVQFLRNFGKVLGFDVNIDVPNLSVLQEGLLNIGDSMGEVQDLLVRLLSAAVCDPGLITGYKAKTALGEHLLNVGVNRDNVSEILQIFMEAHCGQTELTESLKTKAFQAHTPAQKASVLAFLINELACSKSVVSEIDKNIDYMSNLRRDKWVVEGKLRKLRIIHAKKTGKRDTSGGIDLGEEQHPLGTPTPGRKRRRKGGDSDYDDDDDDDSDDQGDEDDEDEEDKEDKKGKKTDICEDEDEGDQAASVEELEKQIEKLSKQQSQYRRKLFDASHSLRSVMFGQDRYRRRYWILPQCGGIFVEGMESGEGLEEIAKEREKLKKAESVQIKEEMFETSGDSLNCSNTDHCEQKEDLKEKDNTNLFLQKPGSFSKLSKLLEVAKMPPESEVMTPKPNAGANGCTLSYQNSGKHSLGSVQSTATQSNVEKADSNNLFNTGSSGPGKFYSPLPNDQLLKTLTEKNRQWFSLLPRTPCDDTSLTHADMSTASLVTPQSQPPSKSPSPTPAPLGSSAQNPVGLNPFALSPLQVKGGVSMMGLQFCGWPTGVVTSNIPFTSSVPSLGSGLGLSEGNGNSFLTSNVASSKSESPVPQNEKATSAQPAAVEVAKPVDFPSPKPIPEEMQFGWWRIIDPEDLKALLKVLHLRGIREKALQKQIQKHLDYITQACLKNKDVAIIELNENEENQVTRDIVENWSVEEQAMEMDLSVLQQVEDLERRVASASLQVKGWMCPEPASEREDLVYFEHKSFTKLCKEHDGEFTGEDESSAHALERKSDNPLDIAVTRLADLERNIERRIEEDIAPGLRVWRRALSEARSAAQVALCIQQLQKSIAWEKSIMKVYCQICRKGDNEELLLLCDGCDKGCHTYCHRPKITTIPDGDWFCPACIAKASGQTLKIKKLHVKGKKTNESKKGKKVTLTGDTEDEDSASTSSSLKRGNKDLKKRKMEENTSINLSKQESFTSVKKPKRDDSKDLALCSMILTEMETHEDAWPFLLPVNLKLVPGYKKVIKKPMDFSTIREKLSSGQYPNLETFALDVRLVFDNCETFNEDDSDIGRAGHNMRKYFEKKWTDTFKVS
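BAZ2B (50 nM) with biotin-H3(5-23)K14Ac peptide (50 nM) in PBS pH 7.4, 0.01% Tween-20, preformed 30 min, then compound 30 min at room temperature; top concentration 110uM. AlphaScreen streptavidin donor/nickel chelate acceptor beads (10 ug/mL final), 20 min dark, signal read.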
JMJD2A Tudor inh: inhibitors of human JMJD2A Tudor domain; O75164; AlphaScreen JMJD2A-Tudor / H3K4me3 peptide binding; Potency, µM (top dose mostly 114 µM), without a hit: top-dose activity change, negative = inhibition, usual class: inhibitors; 4.4% of 390,000 active; AID 504339; also: % is scaled to controls: 0 for no effect and ±100 for the full control effect; nearly all actives have a fitted effect of over 50% in size
PLK1 PBD inh: blocks phosphopeptide binding to human PLK1 polo-box domain | Potency, µM, without a hit: max response, negative = inhibition, usual class: inhibitors | AID 720504 | P53350 | Plk1 PBD binding of FITC phosphopeptide, fluorescence polarization | 2.8% of 360,000 active; also: series mostly up to about 57 µM; % is scaled to controls: 0 for no effect and ±100 for the full control effect; nearly all actives have a fitted effect of over 65% in size
Sfp inh: inhibitors of Bacillus subtilis Sfp phosphopantetheinyl transferase; Q9F4F7; Biochemical Sfp PPTase activity, qHTS; Potency, µM, inactives show largest response in the series, negative = inhibition, actives largely listed as inhibitors; 3.5% of 310,000 active; AID 1490;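 also: the enzyme is Sfp with the accession as filed and its product quenches rhodamine fluorescence; 0% = enzyme reaction without inhibitor and -100% = no enzyme wells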
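Fluorescence-quenching assay: 15 nM Sfp-PPTase preincubated 15 min at room temperature with compound, then 5 uM rhodamine-CoA and 12.5 uM BHQ-2-labelled YbbR peptide added. Fluorescence (ex 525/em 598 nm) read at start and after 30 min; difference gives rate.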
HP1b binding inh: blocks HP1-beta chromodomain binding to methylated histone tails; AlphaScreen HP1-beta / biotin-H3K9me3 peptide binding; Potency, µM (top dose mostly 114 µM), for inactives: at the highest dose activity change, negative = inhibition, most hits filed as inhibitors; 0.56% of 390,000 active; also: nearly all actives have a fitted effect of over 70% in size
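HP1-beta protein (50 nM final) preincubated 30 min at room temperature with biotinylated H3(1-18)K9me3 peptide (50 nM) in PBS pH 7.4, 0.01% Tween-20, then compound added for 30 min. AlphaScreen streptavidin donor/nickel chelate acceptor beads (10 ug/mL final), 30 min dark, luminescence read.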
* marks the source's active call; other numbers are inactive results; ? = inconclusive; / = no result given; ! = a repeat was not active; [ ] = remark or other dose. The list is not random: actives were taken first. Their share in the collection is about 12%. Calls follow the shape of the dose curve; as a rule, active = well fitted curve in the direction sought with a large enough effect; inconclusive = small, poorly fitted or top-dose-only effect, or another doubt; inactive = no such curve, though single readings can be large; an effect the other way counts as inactive or inconclusive. Potency is read from the fitted curve at half-maximal effect.

SMILES	G9a inh	BAZ2B inh	JMJD2A Tudor inh	PLK1 PBD inh	Sfp inh	HP1b binding inh
Cn1cc([N+](=O)[O-])c(C(=O)Nc2ccc3c(C(F)(F)F)cc(=O)oc3c2)n1	28.4%	-13.2%	5.0%	5.0%	16.4%	34.2%
c1cnc(N2CCCC3(CCNCC3)C2)nc1	-15.0%[12.7 µM]	/	/	/	2.2%	/
Cc1cc(/C=C2\C(=O)NC(=O)N(C)C2=O)c(C)n1-c1ccc2c(c1)OCO2	-49.7%	?	-31.9%	-18.7%	-15.3%	19.0%
COc1cccc(N=Nc2c(O)[nH]c(=S)[nH]c2=O)c1	50.1µM*	-32.5%	-26.2%	-11.4%	-19.0%	2.7%
COc1ccc(C(=O)C23CN4CN(CN(C4)C2)C3)cc1	-41.7%	8.0%	-21.2%	-6.6%	16.1%	22.7%
CCC(C)C(=O)OC1C(O)C2C(CN3CC(C)CCC3[C@]2(C)O)C2C[C@]34O[C@@]5(O)C(OC(=O)C(C)(O)CC)CCC3(C)C5C(OC(C)=O)C(OC(C)=O)C4[C@@]21O (stereo not given in full)	0.5%[2.33 µM]	/	/	/	3.2%	/
CN1CCN(c2ccc(N)cc2)CC1	12.6µM*	?	?	-1.0%	9.4%	-11.2%
Nc1ccccc1C(=O)O	14.2%[59 µM]	/	/	/	8.6%	/
CNC(=S)N(C)CCc1cc2c(c(OC)c1/C=C1/C(=O)NC(=O)N(C)C1=O)OCO2	-30.7%	-1.6%	-2.3%	?	-20.4%	50.1%
COP(=S)(OC)Oc1ccc([N+](=O)[O-])cc1	/	/	/	/	-3.2%	/
CCCCCCCCCC[N+](C)(C)CCCCCCCCCC	7.4%[59 µM]	/	/	/	?	/
CC(=O)[C@@H]1CC[C@H]2[C@@H]3CC[C@@H]4CC(=O)CC[C@]4(C)[C@H]3CC[C@]12C	25.7%[59 µM]	/	/	/	7.6%	/
NP(=O)(Nc1ccccc1)Nc1ccccc1	/	/	-16.6%	-2.2%	/	6.1%[57 µM]
COc1ccc(CNC(=O)/C=C/c2ccc3[nH]cc(CCN(C)C)c3c2)cc1	39.8µM*!	?	-33.1%	-6.4%	4.9%	20.3%
CC(C)c1ccc(-n2c(O)c(/C=N/NC(=O)c3ccncc3)c(=O)[nH]c2=O)cc1	17.8µM*	?	?	1.7%	5.8%	31.1%
N#CCCN	-16.6%[59 µM]	/	/	/	/	/
COC(=O)c1ccc(NC(=O)c2cccn(Cc3ccccc3C)c2=O)cc1	6.8%[59 µM]	3.8%	-14.2%	/	/	19.6%[57 µM]
COC(=O)c1ccccc1OP(=O)(c1cccc([N+](=O)[O-])c1)c1cccc([N+](=O)[O-])c1	/	?	-21.5%	-7.4%	6.0%	?
N#Cc1cc2c(nc1SCC(=O)Nc1ccc(F)c(Cl)c1)C1CCN2CC1	-6.1%[59 µM]	-4.5%	-13.1%	/	/	16.2%
O=C1/C(=C/c2ccc([N+](=O)[O-])cc2)N2CCC1CC2	11.2µM*	?	-30.7%	-1.9%	10.7%	-11.0%
CNC(C(=O)c1ccccc1)C(OC(C)=O)c1cccc([N+](=O)[O-])c1 (stereo not given)	50.1µM*	-23.9%	-35.1%	-17.3%	22.4%	5.7%
O=C(COc1cccc(Cl)c1)N1CCN(CCc2ccncc2)CC1	3.7%[59 µM]	-5.2%	-12.9%	/	/	28.3%
O=[N+]([O-])c1ccc(N2CCCCC2)c2ncccc12	?	?	?	-11.1%	-26.2%	?
CNNC	/	/	/	/	11.2µM*	/
COc1ccc(C(C)=O)cc1CN1CC=C(c2ccccc2)CC1	12.6µM*	50.1µM*	44.7µM*	0.4%	-13.1%	79.4µM*
SMILES	G9a inh	BAZ2B inh	JMJD2A Tudor inh	PLK1 PBD inh	Sfp inh	HP1b binding inh
COc1ccc2[nH]c(C)c(CCNCc3cc(OC)c(OC)c(OC)c3)c2c1	22.4µM*	79.4µM*	2.82µM*	-5.0%	44.7µM*	?
CCN1CCN(Cc2cccc(Oc3ccccc3)c2)CC1	3.55µM*	31.6µM*	3.16µM*	-13.7%	?	?
CN1CCN(c2ccc(N)c(N3CCN(C)CC3)c2)CC1	?	?	-29.9%	-1.7%	-12.9%	-7.7%
OC12C3C4CC5C6C4C1C6C(C53)N2CCc1cccc(F)c1 (stereo not given)	/	/	/	/	6.7%	/
CSc1nc(N)c(N=Nc2ccc([As](=O)(O)O)cc2)c(=O)[nH]1	8.91µM*	-18.3%	?	10.6µM*	2.82µM*	40.6%
C=C1CC2C(CC[C@]3(C)C(=O)CCC23)[C@]2(C)C=CC(=O)C=C12 (stereo not given in full)	21.2%[59 µM]	/	/	/	5.4%	/
CC/C(=N\Nc1ccccc1)c1c(O)n(-c2ccc(OC)cc2)c(=O)[nH]c1=O	39.8µM*	-20.2%	-14.2%	-1.1%	?	12.4%
CCN(CC)c1ccc(N=Cc2c(O)n(-c3ccc(OC)cc3)c(=O)[nH]c2=O)cc1	50.1µM*	-0.3%	3.0%	?	?	10.3%
O=C(c1ccccc1F)c1cn(CC(=O)N2CCCC2)c2ccccc12	9.9%	13.9%	?	2.99µM*	-10.9%	?
CCN1CCN(c2ccc(N)cc2C)CC1	31.6µM*	?	?	-8.1%	13.5%	-13.7%
CC(C)C(=O)Nc1ccc([N+](=O)[O-])c(C(F)(F)F)c1	2.51µM*!	-10.5%	-11.5%	-3.0%	13.4%	33.7%
O=[N+]([O-])c1ccccc1CNCCc1ccc(F)cc1	7.94µM*	50.1µM*	10µM*	-6.6%	-16.7%	?
CC(=O)Nc1ccc(CC(=O)N2CCN(Cc3ccccc3)CC2)cc1	-1.7%	-6.4%	-9.1%	-9.0%	2.1%	4.6%
CCCC(C)C1(CC)C(=O)NC(=S)NC1=O (stereo not given)	26.1%[59 µM]	/	/	/	0.8%	/
O=C(O)[C@@H]1CSC(c2cccnc2)N1 (stereo not given in full)	/	/	/	/	39.8µM*	/
O=C1NC(=O)N(Cc2ccco2)C(=O)/C1=C/c1cccn1CCOc1ccccc1Cl	?	44.7µM*	-24.8%	?	-10.5%	24.7%
CCCCN1C(=O)/C(=C\c2ccco2)C(=O)N(CCc2ccccc2)C1=O	31.6µM*	35.5µM*	?	0.844µM*	?	?
